PubChem BioAssay (NCATS)
Records with an inconclusive call do not appear. Calls of active or inactive are those of the source. Calls come from the whole dose curve; as a rule, active = well fitted cell-killing curve with a large enough effect; inconclusive = small, poorly fitted or top-dose-only effect, or effect the other way; inactive = flat fitted curve, though single readings scatter.

Experiments:
Assay in all cases: Primary qHTS to identify gynecologic anti-cancer compounds using libraries of approved drugs and bioactive compounds (AID 1345084); note: nearly all actives have a fitted effect of over 55% in size
C33A = conditions: Gynecologic cancer cell panel viability, ATPlite luminescence, 48 h; series mostly up to 57.5 µM
Outline: (§1)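 48 h compound exposure at 37 C, 5% CO2; five-point qHTS. ATPlite luminescence readout of cell ATP.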

CAOV3 = conditions: Gynecologic cancer cell panel viability, ATPlite luminescence, 48 h; series mostly up to 57.5 µM
Outline: as §1

CASKI = conditions: Gynecologic cancer cell panel viability, ATPlite luminescence, 48 h; series mostly up to 57.5 µM
Outline: as §1

Es-2 = conditions: Gynecologic cancer cell panel viability, ATPlite luminescence, 48 h; series mostly up to 57.5 µM
Outline: as §1

HeLa = conditions: Gynecologic cancer cell panel viability, ATPlite luminescence, 48 h; series mostly up to 57.5 µM
Outline: as §1

Hek293T = conditions: Gynecologic cancer cell panel viability, ATPlite luminescence, 48 h, control line for the selectivity index; series mostly up to 57.5 µM
Outline: as §1

JEG-3 = conditions: Gynecologic cancer cell panel viability, ATPlite luminescence, 48 h; series mostly up to 57.5 µM
Outline: as §1

OV90 = conditions: Gynecologic cancer cell panel viability, ATPlite luminescence, 48 h; series mostly up to 57.5 µM
Outline: as §1

PA-1 = conditions: Gynecologic cancer cell panel viability, ATPlite luminescence, 48 h; series mostly up to 57.5 µM
Outline: as §1

SKOV3 = conditions: Gynecologic cancer cell panel viability, ATPlite luminescence, 48 h; series mostly up to 57.5 µM
Outline: as §1

Tov-21-G = conditions: Gynecologic cancer cell panel viability, ATPlite luminescence, 48 h; series mostly up to 57.5 µM
Outline: as §1

Tov112D = conditions: Gynecologic cancer cell panel viability, ATPlite luminescence, 48 h; series mostly up to 57.5 µM
Outline: as §1

Measured: Potency

Nc1nc2c(ncn2[C@@H]2O[C@@H]3COP(=O)(O)O[C@H]3[C@H]2O)c(=O)[nH]1
inactive: all assays above

CC(=O)OC[C@]12[C@H](OC(C)=O)C(=O)[C@@H]3[C@@H](OC(C)=O)[C@@]14O[C@@]3(C)COC(=O)c1cccnc1[C@@H](C)[C@H](C)C(=O)O[C@@H]([C@H](O)[C@@H]2OC(C)=O)[C@]4(C)O
inactive: all assays above

CC1CC[C@]2(C(=O)O)CC[C@]3(C(=O)O)C(=CCC4[C@@]5(C)CC[C@H](OC6OC(C)C(O)C(OC7OC(CO)C(O)C(O)C7O)C6O)C(C)(C)C5CC[C@]43C)C2C1C (stereo partly specified)
inactive: all assays above

Cn1ncnc1COc1nn2c(-c3cc(F)ccc3F)nnc2cc1C(C)(C)C
inactive: all assays above

C[C@@H]1C(=O)O[C@H]2[C@H](O)C34[C@H]5C[C@@H](C(C)(C)C)C36[C@@H](OC(=O)[C@@H]6O)O[C@@]4(C(=O)O5)[C@@]12O (stereo partly specified)
inactive: all assays above

CON(C)C(=O)[C@H](O)[C@H](Cc1ccccc1)NC(=O)c1cc2cc(Cl)ccc2[nH]1
inactive: all assays above

OC[C@H]1O[C@@H](OC[C@H]2O[C@@H](OC/C=C/c3ccccc3)[C@H](O)[C@@H](O)[C@@H]2O)[C@@H](O)[C@@H]1O
inactive: all assays above

C=CC(C)(O)CC[C@H]1C(=C)CCC2[C@](C)(C(=O)O)CCC[C@@]21C (stereo partly specified)
inactive: all assays above

CC(C(O)/C=C/C(C)(C)O)C1CCC2(C)C3C(=O)C=C4C(CCC(O)C4(C)C)C3(C)CCC12C (stereo unspecified)
inactive: all assays above

C=C1C[C@]23C[C@H]1[C@@H](O)C[C@H]2[C@@]12C=C[C@H](O)[C@@](C)(C(=O)O1)[C@H]2[C@@H]3C(=O)O
inactive: all assays above

C[C@@H]([C@@H](O)c1ccc(O)cc1)N1CCC(O)(c2ccccc2)CC1
inactive: all assays above

COC(=O)C[C@H]1C(C)(C)[C@H](OC(=O)C(C)C)[C@@]2(O)C(=O)[C@]1(C)C1CC[C@]3(C)C(CC(=O)O[C@H]3c3ccoc3)[C@]13O[C@@H]32 (stereo partly specified)
inactive: all assays above

CCOCCn1nc(CC)c2nc(N3CCC(C(=O)O)CC3)nc(Nc3cc(C)ccn3)c21
inactive: all assays above
